From PubChem BioAssay AID2073 (Sanford-Burnham Center for Chemical Genomics, 2009)
“And” between values parts separate entries of the source, which are not always exact repeats. Equal values may be shown once. Among all 290,000 compounds or so, about 570 (0.2%) were called active. Roughly 1% stayed inconclusive and do not appear here. No stated cut-off is given here; in the data, active means inhibition mostly above about 51% (no sharp cut-off); inconclusive means no clear call, values can overlap the other calls; inactive means mostly below about 53%. For the sample, actives were picked, then their nearest neighbours and some compounds at random.

Target: Voltage-dependent N-type calcium channel subunit alpha-1B (Homo sapiens) (UniProt Q00975)
Test: inhibitors of Mint1-CaV2.2 protein interaction, biochemical, HTRF (AID 2073)
Settings: at 20 µM, stronger effect = higher value

Chain of Voltage-dependent N-type calcium channel subunit alpha-1B (Homo sapiens) (Q00975 whole entry, looked up): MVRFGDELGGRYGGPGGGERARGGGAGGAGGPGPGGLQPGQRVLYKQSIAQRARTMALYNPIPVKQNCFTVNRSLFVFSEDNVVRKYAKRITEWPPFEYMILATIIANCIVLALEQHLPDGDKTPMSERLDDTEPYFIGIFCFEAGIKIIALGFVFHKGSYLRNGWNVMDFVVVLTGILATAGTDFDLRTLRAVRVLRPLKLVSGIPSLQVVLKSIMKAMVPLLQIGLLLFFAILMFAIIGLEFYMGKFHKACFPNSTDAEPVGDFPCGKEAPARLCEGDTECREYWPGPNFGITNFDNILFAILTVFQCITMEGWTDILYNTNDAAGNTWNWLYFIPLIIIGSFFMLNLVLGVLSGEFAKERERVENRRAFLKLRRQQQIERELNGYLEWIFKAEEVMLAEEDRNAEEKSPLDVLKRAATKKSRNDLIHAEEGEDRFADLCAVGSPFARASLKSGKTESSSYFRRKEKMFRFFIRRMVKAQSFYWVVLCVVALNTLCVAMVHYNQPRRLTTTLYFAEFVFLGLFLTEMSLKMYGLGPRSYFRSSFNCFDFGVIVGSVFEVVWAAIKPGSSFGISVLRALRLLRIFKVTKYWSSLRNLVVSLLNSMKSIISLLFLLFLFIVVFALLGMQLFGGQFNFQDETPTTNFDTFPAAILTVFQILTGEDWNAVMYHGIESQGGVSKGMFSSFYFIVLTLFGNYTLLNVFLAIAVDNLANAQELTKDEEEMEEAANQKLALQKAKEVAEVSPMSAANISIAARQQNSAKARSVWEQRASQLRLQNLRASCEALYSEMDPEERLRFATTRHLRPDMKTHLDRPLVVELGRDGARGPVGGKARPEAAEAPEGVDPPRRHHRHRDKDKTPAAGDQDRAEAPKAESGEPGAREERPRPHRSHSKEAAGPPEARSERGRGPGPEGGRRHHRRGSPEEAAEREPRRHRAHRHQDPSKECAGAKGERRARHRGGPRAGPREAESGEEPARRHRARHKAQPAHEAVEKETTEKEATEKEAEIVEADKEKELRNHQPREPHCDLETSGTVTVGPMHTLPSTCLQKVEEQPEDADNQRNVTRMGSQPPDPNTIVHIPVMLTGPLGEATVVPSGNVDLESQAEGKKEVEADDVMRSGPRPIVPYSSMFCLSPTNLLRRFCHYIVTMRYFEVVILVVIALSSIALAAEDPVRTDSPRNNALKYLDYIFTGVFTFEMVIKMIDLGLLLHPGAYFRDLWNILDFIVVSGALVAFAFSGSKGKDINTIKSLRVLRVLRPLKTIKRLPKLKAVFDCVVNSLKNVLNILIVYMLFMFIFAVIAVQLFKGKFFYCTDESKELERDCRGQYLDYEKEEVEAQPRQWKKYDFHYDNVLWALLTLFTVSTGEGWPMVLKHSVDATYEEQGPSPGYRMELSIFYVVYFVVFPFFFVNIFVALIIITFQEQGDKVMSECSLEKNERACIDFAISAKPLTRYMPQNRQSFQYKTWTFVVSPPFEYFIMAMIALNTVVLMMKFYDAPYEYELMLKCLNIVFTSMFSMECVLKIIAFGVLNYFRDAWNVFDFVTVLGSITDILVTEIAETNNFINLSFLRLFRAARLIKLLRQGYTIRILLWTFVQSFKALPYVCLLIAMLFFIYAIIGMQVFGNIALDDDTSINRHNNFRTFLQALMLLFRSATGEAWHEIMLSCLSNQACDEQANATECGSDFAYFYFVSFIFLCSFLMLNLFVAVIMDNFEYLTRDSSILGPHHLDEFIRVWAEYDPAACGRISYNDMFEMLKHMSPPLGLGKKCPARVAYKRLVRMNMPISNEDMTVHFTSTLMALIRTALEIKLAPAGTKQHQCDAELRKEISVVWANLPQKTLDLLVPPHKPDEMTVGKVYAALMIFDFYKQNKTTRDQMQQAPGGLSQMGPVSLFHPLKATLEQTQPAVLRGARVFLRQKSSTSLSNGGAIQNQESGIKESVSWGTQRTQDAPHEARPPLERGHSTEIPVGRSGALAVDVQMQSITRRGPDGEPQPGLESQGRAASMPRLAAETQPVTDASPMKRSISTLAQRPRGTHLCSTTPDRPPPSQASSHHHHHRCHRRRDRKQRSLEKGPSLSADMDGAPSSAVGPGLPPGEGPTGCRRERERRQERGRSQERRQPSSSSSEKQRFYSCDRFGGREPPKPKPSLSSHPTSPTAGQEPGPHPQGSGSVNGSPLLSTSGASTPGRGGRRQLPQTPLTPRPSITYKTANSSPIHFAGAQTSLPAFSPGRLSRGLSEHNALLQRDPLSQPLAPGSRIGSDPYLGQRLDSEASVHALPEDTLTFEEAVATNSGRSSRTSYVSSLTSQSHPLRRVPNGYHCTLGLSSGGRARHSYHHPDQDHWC

| Compound | inhibition | inhibition (measured here: average of repeat tests) [%] |
| --- | --- | --- |
| COc1ccc(N2C(=O)N(Cc3cccc(F)c3)c3ccccc3S2(=O)=O)cc1 | 55.6% (active) |  |
| CC(=O)c1cccc(NC(=O)NNC(=O)c2ccc(-c3ccccc3)cc2)c1 | 22.1% (inactive) |  |
| CCOc1cccc2sc(Nc3nc4ccc(NC(C)=O)cc4s3)nc12 | 28.4% (inactive) |  |
| CCOC(=O)c1ccc(N2C(=O)c3n[nH]c(-c4ccco4)c3C2c2ccc([N+](=O)[O-])cc2)cc1 (stereo not given) | 71.1% (active) |  |
| COc1ccc(CCNC(=O)C2CC(c3cc(C(F)(F)F)cc(C(F)(F)F)c3)=NO2)cc1 (stereo not given) | 0.2% (inactive) |  |
| COc1cccc2nc3cc(C)c(C)cc3nc12 | 23.4% (inactive) |  |
| COc1ccc(Nc2nc3[nH]c(=O)cc(O)c3s2)cc1 | 87.5% (inactive) | 17.2 |
| CCOC(=O)C1=C(Cc2ccc(OC)cc2)C(=O)c2ccccc2C1=O | 61.9% (active) |  |
| Cc1cc(C)c(NC(=O)CN2CCN(c3ccccn3)CC2)c(C)c1 | -1.2% (inactive) |  |
| Cc1nn(CC(=O)N2CCC(N3CCCCC3)CC2)c(=O)c2c1sc1ccccc12 | 16.1% (inactive) |  |
| Cc1ccc(-n2nnnc2SCC(=O)Nc2sccc2C#N)cc1 | 0% (inactive) |  |
| CCOC(=O)c1ccc(N=NN(C)C)cc1 | -7% (inactive) |  |
| Cc1ccc(NC(=O)CN2C(=O)S/C(=C\c3ccc(-c4cccc(C(=O)O)c4C)o3)C2=O)cc1 | 7.6% (inactive) |  |
| Oc1ccc(N=C/C=C/c2ccc(Br)cc2)cc1-c1nc2ccccc2s1 | 62.9% (active) |  |
| COc1ccc(NC(=O)Nc2nnc(-c3ccncc3)s2)cc1 | 3.4% (inactive) |  |
| CC(C)(C)NC(=O)CN(C(=O)C1(C)CC(=O)N=C2C=CC=CN21)C1CCCC1 (stereo not given) | 9.2% (inactive) |  |
| NNC(=O)c1oc2nc(-c3ccccc3)cc(-c3ccccc3)c2c1N | 18.4% (inactive) |  |
| NNC(=O)c1cccc(O)c1 | 19.5% (inactive) |  |
| O=C(O)c1cccc(-c2ccc(/C=c3/sc4nc5ccccc5n4c3=O)o2)c1 | 26.7% (inactive) |  |
| O=C(Nc1ccc(NC(=O)c2sc3ccccc3c2Cl)cc1)c1ccco1 | 60.5% (active) |  |
| CCOc1ccccc1-n1c(SCC(N)=O)nnc1-c1ccccc1 | -2.1% (inactive) |  |
| CCOC(=O)c1nc2sc3c(c2c(=O)[nH]1)CCCC3 | 29.6% (inactive) and 12.3% (inactive) |  |
| CC1(C)Cc2c(c(-c3ccco3)nc3sc4c(NCCCO)ncnc4c23)CO1 | 5.3% (inactive) |  |
| Nc1nc2c(s1)CCc1ccccc1-2 | -30.6% (inactive) |  |
| CCOc1ccc(CCNC(=O)CSc2nnnn2C)cc1OCC | 0% (inactive) |  |

| Compound | inhibition | inhibition (measured here: average of repeat tests) [%] |
| --- | --- | --- |
| C[C@H]1[C@H](C)CC[C@]2(C(=O)O)CC[C@]3(C)C(=CC[C@@H]4[C@@]5(C)C[C@@H](O)[C@H](O)C(C)(C)[C@@H]5CC[C@]43C)[C@H]12 | 45.4% (inactive) |  |
| NC(=O)C1(C(N)=O)OC1c1ccc(Cl)cc1Cl (stereo not given) | 6.5% (inactive) |  |
| COc1ccccc1S(=O)(=O)Cc1ccc(C(=O)N2CCCC2)o1 | 0.3% (inactive) |  |
| CCOC(=O)C1CCN(C(=O)Nc2ccc3nccnc3c2)CC1 | 24.5% (inactive) |  |
| Cc1ccc(OCC(=O)N/N=C/C=C/c2ccco2)cc1C | 55.3% (active) |  |
| COc1cc(/C=C(\C#N)c2nc3ccccc3s2)cc([N+](=O)[O-])c1O | 40.5% (inactive) |  |
| Cc1cccc2sc(NC(=O)c3cccc(S(=O)(=O)N4CCc5ccccc54)c3)nc12 | 68.3% (active) |  |
| CCc1ccc(NC(=O)Cn2nnc(C(=O)NCc3cccs3)c2N)cc1 | 26.5% (inactive) |  |
| O=C1N/C(=C/c2ccc(N3CCOCC3)o2)C(=O)N1c1ccccc1 | 44.8% (inactive) |  |
| Nc1nnnn1/N=C/c1ccccc1OCc1ccc(Cl)cc1 | 0.5% (inactive) |  |
| O=C(CCl)Nc1nc(-c2ccco2)c(-c2ccco2)s1 | 66% (active) |  |
| CC(C)CC(NC(=O)c1ccccc1)C(=O)N/N=C/c1ccco1 (stereo not given) | 3.7% (inactive) |  |
| O=C1/C(=C/c2cccc(Br)c2)SC(=S)N1/N=C/c1cc([N+](=O)[O-])ccc1O | -2.1% (inactive) |  |
| O=C(/C=C/c1cccs1)Nc1nc(-c2ccccc2)cs1 | 10% (inactive) |  |
| COc1ccc(/C=C2\SC(=S)N(CCC(=O)NCCCN3CCOCC3)C2=O)cc1 | -10.7% (inactive) |  |
| Cc1cc(Cl)ccc1N=C1N=C(N)c2ccccc21 | -3.2% (inactive) |  |
| O=C(OC1CCCCC1)c1ccc2c(c1)C1C=CCC1C(C(=O)O)N2 (stereo not given) | 74.8% (active) |  |
| CCOC(=O)CCCCCN1C(=O)c2cccc3cccc(c23)C1=O | -9.7% (inactive) |  |
| COc1ccc(N2CC(C(=O)N/N=C/c3c[nH]c4ccccc34)CC2=O)cc1 (stereo not given) | 17.8% (inactive) |  |
| N/C(Cc1ccc(Cl)c(Cl)c1)=N\OC(=O)c1ccc(Br)o1 | 5.1% (inactive) |  |
| CNC(=O)CCn1nc(-c2ccc(C)cc2)c2ccccc2c1=O | -2.1% (inactive) |  |
| COc1ccc(OC)c(C(=O)NC(CC(N)=O)c2ccc(NCC3CC3)c([N+](=O)[O-])c2)c1 (stereo not given) | -4.2% (inactive) |  |
| O=C1c2ccccc2C(=O)N1OCc1c(F)cccc1Cl | 16.6% (inactive) |  |
| Cc1ccc(S(=O)(=O)c2cnc3cc(C)nn3c2N)cc1 | 9.4% (inactive) |  |
